Experiment [1] concerns the target Aldehyde dehydrogenase, mitochondrial (Homo sapiens) (UniProt P05091). The experiment in a line: qHTS for Inhibitors of the Aldehyde Dehydrogenase Family (ALDH2) Confirmatory screens (AID 2061303; active means well fitted inhibition curve with a large enough effect; title and protocol of this record describe different tests; further: nearly all actives have a fitted effect of over 45% in size; further: potency means the concentration at half of the fitted maximal effect).
Experiment [2] is described as follows: qHTS for Inhibitors of the Aldehyde Dehydrogenase Family (ALDH1A2, ALDH1A3, ALDH2, ALDH3A1) (AID 2061307). Further: nearly all actives have a fitted effect of over 50% in size. On Potency: test system not described further here; potency means the concentration at half of the fitted maximal effect.
Experiment [3] has as its target Aldehyde dehydrogenase, mitochondrial (Homo sapiens) (UniProt P05091). Description: qHTS for Inhibitors of the Aldehyde Dehydrogenase Family (ALDH2) Primary screen (AID 2061308). Further: nearly all actives have a fitted effect of over 55% in size. Further: potency means the concentration at half of the fitted maximal effect.
In experiment [4] the target is Retinaldehyde dehydrogenase 3 (Homo sapiens) (UniProt P47895). The experiment in a line: qHTS for Inhibitors of the Aldehyde Dehydrogenase Family (ALDH1A3) Confirmatory screens (AID 2061311). Further: nearly all actives have a fitted effect of over 60% in size. Further: potency means the concentration at half of the fitted maximal effect.
For experiment [5], the target named is Retinal dehydrogenase 2 (Homo sapiens) (UniProt O94788). The experiment in a line: qHTS for Inhibitors of the Aldehyde Dehydrogenase Family (ALDH1A2) Confirmation screens (AID 2061314). Further: nearly all actives have a fitted effect of over 65% in size. Further: potency means the concentration at half of the fitted maximal effect.
Experiment [6] deals with Retinaldehyde dehydrogenase 3 (Homo sapiens) (UniProt P47895). Description: qHTS for Inhibitors of the Aldehyde Dehydrogenase Family (ALDH1A3) Primary screen (AID 2061315).
For experiment [7] the target is unchanged. Description: qHTS for Inhibitors of the Aldehyde Dehydrogenase Family (ALDH1A3) Validation screen (AID 2061312). Further: nearly all actives have a fitted effect of over 45% in size. Further: potency means the concentration at half of the fitted maximal effect.
For experiment [8], the target named is Aldehyde dehydrogenase 1A1 (Homo sapiens) (UniProt P00352). The experiment in a line: qHTS for Inhibitors of the Aldehyde Dehydrogenase Family (ALDH1A1) Confirmatory screens (AID 2061316). Further: nearly all actives have a fitted effect of over 65% in size. Further: potency means the concentration at half of the fitted maximal effect.

Results filed as inconclusive are left out. Unmarked numbers belong to inactive results. Active and inactive are the calls of the source. Unless noted, the call rests on the fitted dose curve; in most records, active means well fitted curve in the direction sought with a large enough effect; inconclusive means small, poorly fitted or top-dose-only effect, or another doubt; inactive means no such curve, though single readings can be large; an effect the other way counts as inactive or inconclusive.

With `Oc1cc(Nc2cccnc2)cc2cccnc12`, the Potency result in experiment [1], in experiment [2], in experiment [3] and in experiment [5] was “inactive” each time. Moreover, in experiment [4], the Potency was 0.283 µM (active).
Regarding `O=C(Nc1ccccc1)OCc1c(-c2ccccc2)no[n+]1[O-]`, the Potency entry in experiment [1], in experiment [3], in experiment [4], in experiment [5] and in experiment [6] was “inactive” in each case. The Potency in experiment [2] is 11.3 µM (active).
For the molecule `C[C@@H](N)C(=O)Nc1ccc(Cl)cc1C(=O)c1ccc[nH]1`, the Potency result in experiment [1], in experiment [2], in experiment [3], in experiment [4], in experiment [5] and in experiment [6] was “inactive” throughout.
Take `COc1ccc(-c2nc3ccccc3s2)cc1`: the Potency result in experiment [1], in experiment [3] and in experiment [5] was “inactive” each time. Also, the Potency in experiment [2] is 1.7 µM (active); in experiment [4], 1.42 µM (active).
`Nc1ncnc2c1ncn2[C@@H]1O[C@H](CN[S+](=O)([O-])NC(=O)c2cccc(-c3noc(-c4ccccc4F)n3)c2)[C@@H](O)[C@H]1O`: the Potency result in experiment [1] and in experiment [3] was “inactive” in each case. Further, the Potency in experiment [2] was 1.2 µM (active); in experiment [4] it was 0.252 µM (active); in experiment [5], 14.2 µM (active).
Turning to `Cc1ccc(OCCn2c(CCNC(=O)c3cccc(Cl)c3)nc3ccccc32)cc1`, the Potency result in experiment [1], in experiment [2], in experiment [3], in experiment [4], in experiment [5] and in experiment [6] was “inactive” throughout.
For `Cc1nc2ccc(Nc3nc(Nc4c(C)cc(C=CC#N)cc4C)nc4nc[nH]c34)cc2s1`, the Potency entry in experiment [1], in experiment [3], in experiment [4], in experiment [5] and in experiment [6] was “inactive” throughout. In experiment [2], the Potency is 10.1 µM (active).
As to `NC(=O)C1CCN(c2nc(-c3ccc([N+](=O)[O-])cc3)cs2)CC1`, the Potency was 25.1 µM (active) in experiment [1], 11.3 µM (active) in experiment [2], 22.5 µM (active) in experiment [4] and 3.18 µM (active) in experiment [5]. In addition, the Potency result in experiment [3] and in experiment [6] was “inactive” each time.
On to `C=C(C(=O)OC)C1CCC2(C)C(O[C@@H]3O[C@H](CO)[C@@H](O)[C@H](O)[C@H]3O)CC(=O)C(C)C2C1O` (some centres undefined), for which the Potency result in experiment [1], in experiment [2], in experiment [3] and in experiment [5] was “inactive” throughout. In addition, the Potency in experiment [4] was 11 µM (active).
Regarding `O=C1c2ccccc2NC(c2ccc(-c3ccc(Br)cc3)o2)N1O` (centres undefined), the Potency in experiment [1] was 0.891 µM (active); in experiment [2], 11.3 µM (active); in experiment [3], 1 µM (active); in experiment [4] it was 12.7 µM (active); in experiment [5], 12.7 µM (active). Further, the Potency result in experiment [6] is “inactive”.
With `Cc1cc(C)n2ncc(C(=O)Nc3ccc4c(c3)OCO4)c2n1`, the Potency result in experiment [1], in experiment [2], in experiment [3], in experiment [4], in experiment [5] and in experiment [6] was “inactive” each time.
In the case of `CCN1CCN(C(=O)N[C@@H](C(=O)N[C@@H]2C(=O)N3[C@@H]2SC(C)(C)[C@@H]3C(=O)O)c2ccccc2)C(=O)C1=O`, the Potency result in experiment [1], in experiment [2], in experiment [3], in experiment [4], in experiment [7] and in experiment [5] was “inactive” each time. Moreover, the Potency result in experiment [6] and in experiment [8] was “inactive” each time.
For `CCCCC(=O)N1CCC(C(=O)Nc2ccc([S+](=O)([O-])Nc3nccs3)cc2)CC1`, the Potency entry in experiment [1], in experiment [2], in experiment [3], in experiment [4], in experiment [5] and in experiment [6] was “inactive” each time.
Take `NC(=O)C1CCN(c2ncc(-c3ccc(Cl)cc3)s2)CC1`: the Potency entry in experiment [1], in experiment [3], in experiment [4], in experiment [5] and in experiment [6] was “inactive” in each case. Moreover, the Potency in experiment [2] was 12.7 µM (active).
In the case of `CC(=O)Nc1sc2c(c1-c1cc3ccccc3[nH]1)CCNC2`, the Potency result in experiment [1], in experiment [2], in experiment [3], in experiment [4] and in experiment [6] was “inactive” throughout. For the same molecule, the Potency in experiment [5] was 28.3 µM (active).
Turning to `COc1cc(CNc2ncnc3ccc(-c4c(C)noc4C)cc23)cc(OC)c1OC`, the Potency result in experiment [1], in experiment [2], in experiment [3], in experiment [4], in experiment [5] and in experiment [6] was “inactive” each time.
As to `NC1CCN(c2cnc3c(O)ccc(C(=O)O)c3c2)CC1`, the Potency entry in experiment [1], in experiment [2], in experiment [3] and in experiment [6] was “inactive” throughout. Besides, the Potency in experiment [4] was 20.1 µM (active); in experiment [5], 14.2 µM (active).
For the molecule `O=C(NC1CCCc2c1cnn2-c1ccc(F)cc1F)c1ccncc1` (centres undefined), the Potency entry in experiment [1], in experiment [2], in experiment [3], in experiment [4], in experiment [5] and in experiment [6] was “inactive” in each case.
With `c1cncc(CNc2ncnc3ccc(-c4ccoc4)cc23)c1`, the Potency result in experiment [1], in experiment [2], in experiment [3], in experiment [4], in experiment [5] and in experiment [6] was “inactive” each time.
Take `COc1nc2ccc(Br)cc2cc1[C@@H](c1ccccc1)[C@@](O)(CCN(C)C)c1cccc2ccccc12`: the Potency in experiment [1] is 1.27 µM (active); in experiment [2], 0.896 µM (active); in experiment [3] it was 0.708 µM (active); in experiment [4] it was 8.96 µM (active); in experiment [7], 1.26 µM (active); in experiment [5], 1.79 µM (active). In addition, the Potency in experiment [8] was 0.142 µM (active).

The record behind these values is PubChem BioAssay (NCATS).
